# Laboratory results reported in PubChem BioAssay AID1159580 (chemical genetic matrix, 2015).
# Values joined by “and” are separate entries in the source; they are usually repeats but may differ in a detail not shown here. Equal entries are not always repeated. The campaign covered roughly 5,500 compounds. About 2,000 (36%) were called active. Not shown: some 18% with an inconclusive outcome. No stated cut-off is given here; in the data, active means normalized growth mostly below about 0.91 (no sharp cut-off); inconclusive means no clear call, values can overlap the other calls; inactive means mostly above about 0.92. The list shows a part of the results. Where a structure was tested more than once in an assay, its records may differ in their call.
# Assay: chemical genetic growth profiling, strain panel (AID 1159580);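 further: tested at 20 µM; growth read once vehicle control cultures reached saturation at 30 °C; 1 = growth at the plate median or of vehicle wells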
# Conditions: growth OD
compound,measurement,setting,value
Cc1cc(O)c2c(c1)C(=O)c1cc(O)cc(O)c1C2=O,normalized growth,"S. cerevisiae deletion strains, locus YAL013W, strain DEP1, stronger effect = lower value",0.868 (active)
same,normalized growth,"S. cerevisiae deletion strains, locus YAL040C, strain CLN3, stronger effect = lower value",0.749 (active)
same,normalized growth,"S. cerevisiae deletion strains, locus YBR021W, strain FUR4, stronger effect = lower value",0.914 (inactive)
same,normalized growth,"S. cerevisiae deletion strains, locus YBR229C, strain ROT2, stronger effect = lower value",0.923 (inactive)
same,normalized growth,"S. cerevisiae deletion strains, locus YCL029C, strain bik1, stronger effect = lower value",0.734 (active)
same,normalized growth,"S. cerevisiae deletion strains, locus YCL061C, strain MRC1 (second series), stronger effect = lower value",0.986 (inactive)
same,normalized growth,"S. cerevisiae deletion strains, locus YDL035C, strain GPR1, stronger effect = lower value",0.699 (active)
same,normalized growth,"S. cerevisiae deletion strains, locus YDL074C, strain BRE1, stronger effect = lower value",0.56 (active)
same,normalized growth,"S. cerevisiae deletion strains, locus YDL101C, strain DUN1, stronger effect = lower value",0.732 (active)
same,normalized growth,"S. cerevisiae deletion strains, locus YDL134C, strain PPH21, stronger effect = lower value",0.783 (active)
same,normalized growth,"S. cerevisiae deletion strains, locus YDL185W, strain tfp1, stronger effect = lower value",0.795 (active)
same,normalized growth,"S. cerevisiae deletion strains, locus YDL192W, strain arf1, stronger effect = lower value",0.393 (active)
same,normalized growth,"S. cerevisiae deletion strains, locus YDR101C, strain arx1, stronger effect = lower value",0.584 (active)
same,normalized growth,"S. cerevisiae deletion strains, locus YDR162C, strain NBP2, stronger effect = lower value",0.483 (active)
same,normalized growth,"S. cerevisiae deletion strains, locus YDR318W, strain mcm21, stronger effect = lower value",0.712 (active)
same,normalized growth,"S. cerevisiae deletion strains, locus YDR363W, strain ESC2, stronger effect = lower value",1.02 (inactive)
same,normalized growth,"S. cerevisiae deletion strains, locus YDR388W, stronger effect = lower value",0.471 (active)
same,normalized growth,"S. cerevisiae deletion strains, locus YDR502C, strain sam2, stronger effect = lower value",0.56 (active)
same,normalized growth,"S. cerevisiae deletion strains, locus YEL061C, strain CIN8, stronger effect = lower value",0.745 (active)
same,normalized growth,"S. cerevisiae deletion strains, locus YER002W, strain NOP16, stronger effect = lower value",0.749 (active)
same,normalized growth,"S. cerevisiae deletion strains, locus YER110C, stronger effect = lower value",0.671 (active)
same,normalized growth,"S. cerevisiae deletion strains, locus YER155C, strain BEM2, stronger effect = lower value",0.716 (active)
same,normalized growth,"S. cerevisiae deletion strains, locus YER167W, strain BCK2, stronger effect = lower value",0.674 (active)
same,normalized growth,"S. cerevisiae deletion strains, locus YGL078C, strain dbp3, stronger effect = lower value",0.789 (active)
same,normalized growth,"S. cerevisiae deletion strains, locus YGL086W, strain mad1, stronger effect = lower value",0.645 (active)
same,normalized growth,"S. cerevisiae deletion strains, locus YGL248W, strain PDE1, stronger effect = lower value",0.853 (active)
same,normalized growth,"S. cerevisiae deletion strains, locus YGR078C, strain PAC10, stronger effect = lower value",0.723 (active)
same,normalized growth,"S. cerevisiae deletion strains, locus YGR135W, strain pre9, stronger effect = lower value",0.741 (active)
same,normalized growth,"S. cerevisiae deletion strains, locus YGR229C, strain SMI1, stronger effect = lower value",0.338 (active)
same,normalized growth,"S. cerevisiae deletion strains, locus YGR252W, strain gcn5, stronger effect = lower value",0.415 (active)
same,normalized growth,"S. cerevisiae deletion strains, locus YHR030C, strain SLT2, stronger effect = lower value",0.629 (active)
same,normalized growth,"S. cerevisiae deletion strains, locus YHR079C, strain IRE1 (second series), stronger effect = lower value",0.854 (active)
same,normalized growth,"S. cerevisiae deletion strains, locus YHR094C, strain hxt1, stronger effect = lower value",0.673 (active)
same,normalized growth,"S. cerevisiae deletion strains, locus YHR129C, strain ARP1, stronger effect = lower value",0.705 (active)
same,normalized growth,"S. cerevisiae deletion strains, locus YHR200W, strain rpn10, stronger effect = lower value",0.75 (active)
same,normalized growth,"S. cerevisiae deletion strains, locus YIL066C, strain RNR3, stronger effect = lower value",0.688 (active)
same,normalized growth,"S. cerevisiae deletion strains, locus YIL073C, strain SPO22, stronger effect = lower value",0.959 (inactive)
same,normalized growth,"S. cerevisiae deletion strains, locus YIL125W, strain kgd1, stronger effect = lower value",0.842 (active)
same,normalized growth,"S. cerevisiae deletion strains, locus YIR030C, strain dcg1, stronger effect = lower value",0.635 (active)
same,normalized growth,"S. cerevisiae deletion strains, locus YJL095W, strain BCK1, stronger effect = lower value",0.475 (active)
same,normalized growth,"S. cerevisiae deletion strains, locus YJL134W, strain LCB3, stronger effect = lower value",0.907 (active)
same,normalized growth,"S. cerevisiae deletion strains, locus YJL168C, strain set2, stronger effect = lower value",0.818 (active)
same,normalized growth,"S. cerevisiae deletion strains, locus YJL187C, strain SWE1 (second series), stronger effect = lower value",0.69 (active)
same,normalized growth,"S. cerevisiae deletion strains, locus YJR043C, strain POL32, stronger effect = lower value",0.708 (active)
same,normalized growth,"S. cerevisiae deletion strains, locus YJR075W, strain HOC1, stronger effect = lower value",0.998 (inactive) and 0.795 (active)
same,normalized growth,"S. cerevisiae deletion strains, locus YKL009W, strain mrt4, stronger effect = lower value",0.753 (active)
same,normalized growth,"S. cerevisiae deletion strains, locus YKL068W, stronger effect = lower value",0.857 (active)
same,normalized growth,"S. cerevisiae deletion strains, locus YKL085W, strain MDH1 (second series), stronger effect = lower value",0.795 (active)
same,normalized growth,"S. cerevisiae deletion strains, locus YKL085W, strain MDH1, stronger effect = lower value",0.795 (active)
same,normalized growth,"S. cerevisiae deletion strains, locus YKL190W, strain CNB1, stronger effect = lower value",0.823 (active)
same,normalized growth,"S. cerevisiae deletion strains, locus YKR001C, strain vps1, stronger effect = lower value",0.309 (active)
same,normalized growth,"S. cerevisiae deletion strains, locus YLR039C, strain RIC1, stronger effect = lower value",0.313 (active)
same,normalized growth,"S. cerevisiae deletion strains, locus YLR058C, strain SHM2, stronger effect = lower value",0.834 (active)
same,normalized growth,"S. cerevisiae deletion strains, locus YLR102C, strain apc9, stronger effect = lower value",0.837 (active)
same,normalized growth,"S. cerevisiae deletion strains, locus YLR262C, strain YPT6, stronger effect = lower value",0.383 (active)
same,normalized growth,"S. cerevisiae deletion strains, locus YLR268W, strain sec22, stronger effect = lower value",0.474 (active)
same,normalized growth,"S. cerevisiae deletion strains, locus YLR330W, strain CHS5, stronger effect = lower value",0.708 (active)
same,normalized growth,"S. cerevisiae deletion strains, locus YLR342W, strain FKS1 (second series), stronger effect = lower value",0.553 (active)
same,normalized growth,"S. cerevisiae deletion strains, locus YLR371W, strain rom2, stronger effect = lower value",0.612 (active)
same,normalized growth,"S. cerevisiae deletion strains, locus YLR418C, strain cdc73, stronger effect = lower value",0.324 (active)
same,normalized growth,"S. cerevisiae deletion strains, locus YML016C, strain PPZ1, stronger effect = lower value",0.916 (active)
same,normalized growth,"S. cerevisiae deletion strains, locus YML032C, strain rad52, stronger effect = lower value",0.6 (active)
same,normalized growth,"S. cerevisiae deletion strains, locus YML124C, strain tub3, stronger effect = lower value",0.724 (active)
same,normalized growth,"S. cerevisiae deletion strains, locus YMR078C, strain ctf18, stronger effect = lower value",0.776 (active)
same,normalized growth,"S. cerevisiae deletion strains, locus YMR223W, strain ubp8, stronger effect = lower value",0.643 (active)
same,normalized growth,"S. cerevisiae deletion strains, locus YMR263W, strain SAP30, stronger effect = lower value",0.968 (inactive) and 0.787 (active)
same,normalized growth,"S. cerevisiae deletion strains, locus YMR307W, strain GAS1, stronger effect = lower value",0.8 (active) and 0.335 (active)
same,normalized growth,"S. cerevisiae deletion strains, locus YNL067W, strain RPL9B, stronger effect = lower value",0.782 (active)
same,normalized growth,"S. cerevisiae deletion strains, locus YNL128W, strain TEP1, stronger effect = lower value",0.713 (active)
same,normalized growth,"S. cerevisiae deletion strains, locus YNL153C, strain GIM3, stronger effect = lower value",0.439 (active) and 0.847 (active)
same,normalized growth,"S. cerevisiae deletion strains, locus YNL175C, strain NOP13, stronger effect = lower value",0.732 (active)
same,normalized growth,"S. cerevisiae deletion strains, locus YNL197C, strain WHI3, stronger effect = lower value",0.727 (active)
same,normalized growth,"S. cerevisiae deletion strains, locus YNL224C, strain SQS1, stronger effect = lower value",0.861 (active)
same,normalized growth,"S. cerevisiae deletion strains, locus YNL233W, strain BNI4, stronger effect = lower value",0.63 (active)
same,normalized growth,"S. cerevisiae deletion strains, locus YNL250W, strain rad50, stronger effect = lower value",0.73 (active)
same,normalized growth,"S. cerevisiae deletion strains, locus YNL271C, strain bni1, stronger effect = lower value",0.782 (active)
same,normalized growth,"S. cerevisiae deletion strains, locus YNL298W, strain CLA4, stronger effect = lower value",0.716 (active)
same,normalized growth,"S. cerevisiae deletion strains, locus YNL307C, strain MCK1, stronger effect = lower value",0.59 (active)
same,normalized growth,"S. cerevisiae deletion strains, locus YNL322C, strain KRE1, stronger effect = lower value",0.832 (active)
same,normalized growth,"S. cerevisiae deletion strains, locus YNR052C, strain pop2, stronger effect = lower value",0.218 (active)
same,normalized growth,"S. cerevisiae deletion strains, locus YOL012C, strain htz1",0.486 (inactive)
same,normalized growth,"S. cerevisiae deletion strains, locus YOL147C, strain pex11, stronger effect = lower value",0.402 (active)
same,normalized growth,"S. cerevisiae deletion strains, locus YOR061W, strain CKA2, stronger effect = lower value",0.834 (active)
same,normalized growth,"S. cerevisiae deletion strains, locus YOR069W, strain VPS5, stronger effect = lower value",0.796 (active)
same,normalized growth,"S. cerevisiae deletion strains, locus YOR083W, strain WHI5 (second series), stronger effect = lower value",0.422 (active)
same,normalized growth,"S. cerevisiae deletion strains, locus YOR136W, strain idh2, stronger effect = lower value",0.661 (active)
same,normalized growth,"S. cerevisiae deletion strains, locus YOR144C, strain elg1, stronger effect = lower value",0.759 (active)
same,normalized growth,"S. cerevisiae deletion strains, locus YOR184W, strain ser1, stronger effect = lower value",0.299 (active)
same,normalized growth,"S. cerevisiae deletion strains, locus YOR316C, strain cot1, stronger effect = lower value",0.83 (active)
same,normalized growth,"S. cerevisiae deletion strains, locus YPL055C, strain LGE1, stronger effect = lower value",0.556 (active)
same,normalized growth,"S. cerevisiae deletion strains, locus YPL241C, strain CIN2, stronger effect = lower value",0.986 (inactive)
same,normalized growth,"S. cerevisiae deletion strains, locus YPR119W, strain clb2, stronger effect = lower value",0.808 (active)
same,normalized growth,"S. cerevisiae deletion strains, locus YPR141C, strain kar3, stronger effect = lower value",0.868 (active)
same,normalized growth,"S. cerevisiae deletion strains, locus YPR163C, strain tif3, stronger effect = lower value",0.403 (active)
same,normalized growth,"S. cerevisiae deletion strains, locus YPR167C, strain met16, stronger effect = lower value",0.708 (active)
same,normalized growth,"S. cerevisiae deletion strains, strain wtn01, stronger effect = lower value",0.608 (active)
same,normalized growth,"S. cerevisiae strains, strain wild type, stronger effect = lower value",0.715 (active)
